Molecules are shown by their SMILES. Results filed as inconclusive are left out. Calls of active or inactive are those of the source. Calls follow the shape of the dose curve; as a rule, active = well fitted inhibition curve with a large enough effect; inconclusive = small, poorly fitted or top-dose-only effect; inactive = flat fitted curve, though single readings scatter.
% is scaled to controls: 0 for no effect and ±100 for the full control effect; potency is read from the fitted curve at half-maximal effect.

This assay has as its system HEK293. The experiment in a line: Cytotoxic Profiling of Annotated Libraries Using Quantitative High-Throughput Screening (AID 1296008). Also: nearly all actives have a fitted effect of over 60% in size. The conditions noted are these: Five cell lines viability, CellTiter-Glo ATP luminescence, 48-72 h; max response: stronger effect = lower value. The procedure, abridged:
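Cells exposed to compounds for 48 or 72 hr at 37 degrees Celsius. Viability read as ATP-coupled luminescence with CellTiter-Glo after 10 min at room temperature.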
In general terms: Cellular ATP, detected with luciferase, serves as a proxy for viable cell number.
With `C/C1=C\CC[C@H](C)CCO[C@@H]2O[C@H](CO[C@@H]3OC[C@](O)(COC1=O)[C@H]3O)[C@@H](O)[C@H](O)[C@H]2O`, the max response is -0.349% (inactive).
As for `C=C1CCC[C@]2(C)CC[C@@H](C(=C)C(=O)O)[C@H](O)[C@@H]12`, the max response was -1.48% (inactive).
Consider `CCc1ccc(Cc2ccc3c(c2)[C@]2(OC3)O[C@H](CO)[C@@H](O)[C@H](O)[C@H]2O)cc1`, for which the max response was -3.78% (inactive).
As for `CC(=O)OC1CC2(C)C3=CCC4(C)C5C(O)C(O)C(C(C)C)C5(C)CCC4(C)C3CCC2C(C)(C)C1OC1OC(CO)C(O)C(O)C1O` (stereo not given), the max response is -1.39% (inactive).
Same read-out and setting: under `CC1(C)CC[C@]2(C(=O)O[C@@H]3O[C@H](CO[C@@H]4O[C@H](CO)[C@@H](O)[C@H](O)[C@H]4O[C@@H]4O[C@H](CO)[C@H](O)[C@H](O)[C@H]4O)[C@@H](O)[C@H](O[C@@H]4O[C@H](CO)[C@@H](O)[C@H](O)[C@H]4O)[C@H]3O)CC[C@]3(C)C(=CCC4[C@@]5(C)CC[C@H](O[C@@H]6OC[C@@H](O)[C@H](O)[C@H]6O)[C@@](C)(C(=O)O)C5CC[C@]43C)[C@@H]2C1` (stereo not given in full) stands 2.33% (inactive); under `CC(C)S(=O)(=O)NC[C@H](C)c1ccc(NC(=O)c2cc(F)cc(F)c2)cc1`, -6.11% (inactive).
Consider `COc1c2c(c(C)c3c1C(=O)OC3)OC1(C)CC(O)C(C(C)(C)O)C(C)(CCC(=O)O)C1C2` (stereo not given), for which the max response was -5.2% (inactive).
With `CC(C)C(C#N)O[C@@H]1O[C@H](CO[C@@H]2O[C@@H](C)[C@H](O)[C@@H](O)[C@H]2O)[C@@H](O)[C@H](O)[C@H]1O` (stereo not given in full), the max response was 0.693% (inactive).
On the same count and under the same terms, in the case of `Cc1oc2ccccc2c1CNC(=O)NCc1cccs1` it was -27.1% (inactive).
Turning to `Nc1nc2c(ncn2[C@@H]2O[C@@H]3COP(=O)(O)O[C@H]3[C@H]2O)c(=O)[nH]1`, the max response was -4.75% (inactive).
In the case of `C[C@@]12C[C@]3(O)O[C@H](O1)[C@]1(COC(=O)c4ccccc4)[C@H]3C[C@@]12O[C@@H]1O[C@H](CO)[C@@H](O)[C@H](O)[C@H]1O`, the max response is 0.308% (inactive).
Regarding `CC(=O)O[C@@H](CO[C@@H]1O[C@H](CO)[C@H](O)[C@H](O)[C@H]1O)[C@]1(C)C=C2CC[C@@H]3C(C)(C)[C@@H](O)CC[C@@]3(C)[C@@H]2CC1`, the max response is -1.31% (inactive).
As to `C/C=C/C=C/[C@@H]1O[C@](O)([C@H](CC)C(=O)NC/C=C/C=C(\C)[C@@H](OC)[C@@H](C)C2OC(/C=C/C=C/C=C(\C)C(=O)c3c(O)cc[nH]c3=O)[C@H](O)[C@@H]2O)[C@H](O)[C@H](O)C1(C)C` (stereo not given in full), the max response was 1.43% (inactive).
Consider `CC[C@H](CO)Nc1nc(NCc2ccc(-c3ccccn3)cc2)c2ncn(C(C)C)c2n1`, for which the Potency was 0.206 µM (active).
For the compound `O=C(Nc1ccccc1)N1CCN(Cc2ccc3ccccc3n2)CC1`, the max response was -11% (inactive).
On to `O=C(O)c1ccccc1NCCc1ccccc1`, for which the max response was 1.97% (inactive).
`CC1(C)CC[C@]2(C(=O)O)CC[C@]3(C)C(=CCC4[C@@]5(C)CC[C@H](O[C@@H]6O[C@H](CO)[C@@H](O)[C@H](O)[C@H]6O[C@@H]6O[C@H](CO)[C@@H](O)[C@H](O)[C@H]6O)[C@@](C)(CO)C5CC[C@]43C)[C@@H]2C1` (stereo not given in full): the max response is -6.18% (inactive).
For the compound `CC1(C)CC[C@]2(C(=O)O[C@@H]3O[C@H](CO)[C@@H](O)[C@H](O)[C@H]3O)CC[C@]3(C)C(=CCC4[C@@]5(C)C[C@@H](O)[C@H](O)[C@](C)(C=O)C5CC[C@]43C)[C@@H]2[C@@H]1O` (stereo not given in full), the max response was -5.81% (inactive).
As to `C[C@@H]1O[C@@H](O[C@H]2[C@H](O)[C@@H](O)[C@H](OC3CCC4(C)C5CCC(C)(C(CO)OC6OC(CO)C(O)C(O)C6O)CC5=CCC4C3(C)C)O[C@@H]2CO)[C@H](O)[C@H](O)[C@H]1O` (stereo not given in full), the max response was 4.31% (inactive).
Consider `CCOc1cc(C(=O)N2CCC(N3CCN(C)CC3)CC2)ccc1Nc1ncc2c(n1)N(C1CCCC1)c1ccccc1C(=O)N2C`, for which the Potency was 11.6 µM (active).
Take `C=C(C(=O)O)C1CC2=C(C)CCCC2(C)C[C@@H]1O` (stereo not given in full): the max response was -3% (inactive).
`CC1=CC(=O)C2C(C)(C)CCC[C@]2(C)[C@H]1CO` (stereo not given in full): the max response is 1.55% (inactive).
Still for that read-out and setting: under `N#C[C@@H]1CCCN1C(=O)CNC12CC3CC(CC(O)(C3)C1)C2` stands -12.1% (inactive); under `CC1(C)CC2C(O)c3cocc3CC(C)(O)C2C1` (stereo not given), 3.14% (inactive).
`O=C(NCc1ccc(F)cc1)C(=O)c1c[nH]c2ccccc12`: the max response is -9.93% (inactive).

These data come from PubChem BioAssay (NCATS).
